# Values joined by “and” are separate entries in the source; they are usually repeats but may differ in a detail not shown here. Equal entries are not always repeated. About 2,000 (36%) of roughly 5,500 compounds were called active. Another 18% or so got no clear call; they are omitted. No stated cut-off is given here; in the data, active means normalized growth mostly below about 0.91 (no sharp cut-off); inconclusive means no clear call, values can overlap the other calls; inactive means mostly above about 0.92. This is one part of the list.
# Assay: chemical genetic growth profiling, strain panel (AID 1159580);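 further: tested at 20 µM; growth read once vehicle control cultures reached saturation at 30 °C; 1 = growth at the plate median or of vehicle wells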
# Details: growth OD
compound,measurement,setting,value
COc1cc(OC)c2c(=O)cc(-c3ccccc3)oc2c1,normalized growth,"S. cerevisiae deletion strains, locus YAL013W, strain DEP1, stronger effect = lower value",0.912 (inactive)
same,normalized growth,"S. cerevisiae deletion strains, locus YBR021W, strain FUR4, stronger effect = lower value",0.978 (inactive)
same,normalized growth,"S. cerevisiae deletion strains, locus YBR229C, strain ROT2, stronger effect = lower value",0.949 (inactive)
same,normalized growth,"S. cerevisiae deletion strains, locus YCL029C, strain bik1, stronger effect = lower value",0.957 (inactive)
same,normalized growth,"S. cerevisiae deletion strains, locus YDL035C, strain GPR1, stronger effect = lower value",0.864 (inactive)
same,normalized growth,"S. cerevisiae deletion strains, locus YDL074C, strain BRE1, stronger effect = lower value",0.764 (active)
same,normalized growth,"S. cerevisiae deletion strains, locus YDL101C, strain DUN1, stronger effect = lower value",0.925 (inactive)
same,normalized growth,"S. cerevisiae deletion strains, locus YDL134C, strain PPH21, stronger effect = lower value",0.886 (active)
same,normalized growth,"S. cerevisiae deletion strains, locus YDL185W, strain tfp1, stronger effect = lower value",0.951 (inactive)
same,normalized growth,"S. cerevisiae deletion strains, locus YDL192W, strain arf1, stronger effect = lower value",0.914 (active)
same,normalized growth,"S. cerevisiae deletion strains, locus YDR101C, strain arx1, stronger effect = lower value",0.936 (inactive)
same,normalized growth,"S. cerevisiae deletion strains, locus YDR150W, strain NUM1, stronger effect = lower value",0.949 (inactive)
same,normalized growth,"S. cerevisiae deletion strains, locus YDR162C, strain NBP2, stronger effect = lower value",0.752 (active)
same,normalized growth,"S. cerevisiae deletion strains, locus YDR318W, strain mcm21, stronger effect = lower value",0.868 (active)
same,normalized growth,"S. cerevisiae deletion strains, locus YDR388W, stronger effect = lower value",0.951 (inactive)
same,normalized growth,"S. cerevisiae deletion strains, locus YDR502C, strain sam2, stronger effect = lower value",0.907 (active)
same,normalized growth,"S. cerevisiae deletion strains, locus YEL061C, strain CIN8, stronger effect = lower value",0.941 (inactive)
same,normalized growth,"S. cerevisiae deletion strains, locus YER110C, stronger effect = lower value",0.914 (inactive)
same,normalized growth,"S. cerevisiae deletion strains, locus YER155C, strain BEM2, stronger effect = lower value",0.951 (inactive)
same,normalized growth,"S. cerevisiae deletion strains, locus YER167W, strain BCK2, stronger effect = lower value",0.899 (active)
same,normalized growth,"S. cerevisiae deletion strains, locus YGL078C, strain dbp3, stronger effect = lower value",0.961 (inactive)
same,normalized growth,"S. cerevisiae deletion strains, locus YGL086W, strain mad1, stronger effect = lower value",0.924 (active)
same,normalized growth,"S. cerevisiae deletion strains, locus YGL248W, strain PDE1, stronger effect = lower value",0.866 (active)
same,normalized growth,"S. cerevisiae deletion strains, locus YGR078C, strain PAC10, stronger effect = lower value",0.805 (active)
same,normalized growth,"S. cerevisiae deletion strains, locus YGR135W, strain pre9, stronger effect = lower value",0.819 (active)
same,normalized growth,"S. cerevisiae deletion strains, locus YGR229C, strain SMI1, stronger effect = lower value",0.664 (active)
same,normalized growth,"S. cerevisiae deletion strains, locus YGR252W, strain gcn5, stronger effect = lower value",0.793 (inactive)
same,normalized growth,"S. cerevisiae deletion strains, locus YHR030C, strain SLT2, stronger effect = lower value",0.718 (active) and 0.911 (inactive)
same,normalized growth,"S. cerevisiae deletion strains, locus YHR079C, strain IRE1 (second series), stronger effect = lower value",0.895 (active)
same,normalized growth,"S. cerevisiae deletion strains, locus YHR079C, strain IRE1, stronger effect = lower value",0.925 (inactive)
same,normalized growth,"S. cerevisiae deletion strains, locus YHR094C, strain hxt1, stronger effect = lower value",0.96 (inactive)
same,normalized growth,"S. cerevisiae deletion strains, locus YHR129C, strain ARP1, stronger effect = lower value",0.934 (inactive)
same,normalized growth,"S. cerevisiae deletion strains, locus YHR200W, strain rpn10, stronger effect = lower value",0.929 (inactive)
same,normalized growth,"S. cerevisiae deletion strains, locus YIL066C, strain RNR3, stronger effect = lower value",0.912 (inactive)
same,normalized growth,"S. cerevisiae deletion strains, locus YIL073C, strain SPO22, stronger effect = lower value",0.844 (inactive)
same,normalized growth,"S. cerevisiae deletion strains, locus YIL125W, strain kgd1, stronger effect = lower value",0.975 (inactive)
same,normalized growth,"S. cerevisiae deletion strains, locus YIR030C, strain dcg1, stronger effect = lower value",0.95 (inactive)
same,normalized growth,"S. cerevisiae deletion strains, locus YJL095W, strain BCK1, stronger effect = lower value",0.51 (active) and 0.918 (inactive)
same,normalized growth,"S. cerevisiae deletion strains, locus YJL134W, strain LCB3, stronger effect = lower value",0.948 (inactive)
same,normalized growth,"S. cerevisiae deletion strains, locus YJL168C, strain set2, stronger effect = lower value",0.944 (inactive)
same,normalized growth,"S. cerevisiae deletion strains, locus YJL187C, strain SWE1 (second series), stronger effect = lower value",0.879 (inactive)
same,normalized growth,"S. cerevisiae deletion strains, locus YJR043C, strain POL32, stronger effect = lower value",0.894 (inactive)
same,normalized growth,"S. cerevisiae deletion strains, locus YJR066W, strain TOR1, stronger effect = lower value",0.872 (inactive)
same,normalized growth,"S. cerevisiae deletion strains, locus YJR075W, strain HOC1, stronger effect = lower value",0.884 (inactive)
same,normalized growth,"S. cerevisiae deletion strains, locus YKL009W, strain mrt4, stronger effect = lower value",0.906 (inactive)
same,normalized growth,"S. cerevisiae deletion strains, locus YKL068W, stronger effect = lower value",0.967 (inactive)
same,normalized growth,"S. cerevisiae deletion strains, locus YKL085W, strain MDH1 (second series), stronger effect = lower value",0.963 (inactive)
same,normalized growth,"S. cerevisiae deletion strains, locus YKL085W, strain MDH1, stronger effect = lower value",0.963 (inactive)
same,normalized growth,"S. cerevisiae deletion strains, locus YKL190W, strain CNB1, stronger effect = lower value",0.948 (inactive)
same,normalized growth,"S. cerevisiae deletion strains, locus YKR001C, strain vps1, stronger effect = lower value",0.839 (active)
same,normalized growth,"S. cerevisiae deletion strains, locus YLR039C, strain RIC1, stronger effect = lower value",0.644 (active)
same,normalized growth,"S. cerevisiae deletion strains, locus YLR058C, strain SHM2, stronger effect = lower value",0.913 (inactive)
same,normalized growth,"S. cerevisiae deletion strains, locus YLR102C, strain apc9, stronger effect = lower value",0.958 (inactive)
same,normalized growth,"S. cerevisiae deletion strains, locus YLR113W, strain HOG1, stronger effect = lower value",0.952 (inactive)
same,normalized growth,"S. cerevisiae deletion strains, locus YLR262C, strain YPT6, stronger effect = lower value",0.652 (inactive)
same,normalized growth,"S. cerevisiae deletion strains, locus YLR268W, strain sec22, stronger effect = lower value",0.877 (active)
same,normalized growth,"S. cerevisiae deletion strains, locus YLR330W, strain CHS5, stronger effect = lower value",0.929 (inactive)
same,normalized growth,"S. cerevisiae deletion strains, locus YLR342W, strain FKS1 (second series), stronger effect = lower value",0.71 (active)
same,normalized growth,"S. cerevisiae deletion strains, locus YLR371W, strain rom2, stronger effect = lower value",0.959 (inactive)
same,normalized growth,"S. cerevisiae deletion strains, locus YLR418C, strain cdc73, stronger effect = lower value",0.685 (active)
same,normalized growth,"S. cerevisiae deletion strains, locus YML016C, strain PPZ1, stronger effect = lower value",0.929 (inactive)
same,normalized growth,"S. cerevisiae deletion strains, locus YML032C, strain rad52, stronger effect = lower value",0.757 (active)
same,normalized growth,"S. cerevisiae deletion strains, locus YML124C, strain tub3, stronger effect = lower value",0.952 (inactive)
same,normalized growth,"S. cerevisiae deletion strains, locus YMR078C, strain ctf18, stronger effect = lower value",0.912 (inactive)
same,normalized growth,"S. cerevisiae deletion strains, locus YMR223W, strain ubp8, stronger effect = lower value",0.875 (active)
same,normalized growth,"S. cerevisiae deletion strains, locus YMR263W, strain SAP30, stronger effect = lower value",0.871 (active)
same,normalized growth,"S. cerevisiae deletion strains, locus YMR307W, strain GAS1, stronger effect = lower value",0.625 (inactive)
same,normalized growth,"S. cerevisiae deletion strains, locus YNL067W, strain RPL9B, stronger effect = lower value",0.889 (inactive)
same,normalized growth,"S. cerevisiae deletion strains, locus YNL128W, strain TEP1, stronger effect = lower value",0.939 (inactive)
same,normalized growth,"S. cerevisiae deletion strains, locus YNL153C, strain GIM3, stronger effect = lower value",0.924 (inactive)
same,normalized growth,"S. cerevisiae deletion strains, locus YNL183C, strain NPR1, stronger effect = lower value",0.88 (inactive)
same,normalized growth,"S. cerevisiae deletion strains, locus YNL233W, strain BNI4, stronger effect = lower value",0.846 (active)
same,normalized growth,"S. cerevisiae deletion strains, locus YNL250W, strain rad50, stronger effect = lower value",0.923 (inactive)
same,normalized growth,"S. cerevisiae deletion strains, locus YNL271C, strain bni1, stronger effect = lower value",0.943 (inactive)
same,normalized growth,"S. cerevisiae deletion strains, locus YNL298W, strain CLA4, stronger effect = lower value",0.941 (inactive)
same,normalized growth,"S. cerevisiae deletion strains, locus YNL307C, strain MCK1, stronger effect = lower value",0.533 (active)
same,normalized growth,"S. cerevisiae deletion strains, locus YNL322C, strain KRE1, stronger effect = lower value",0.946 (inactive)
same,normalized growth,"S. cerevisiae deletion strains, locus YNR052C, strain pop2, stronger effect = lower value",0.902 (active)
same,normalized growth,"S. cerevisiae deletion strains, locus YOL006C, strain TOP1, stronger effect = lower value",0.472 (active)
same,normalized growth,"S. cerevisiae deletion strains, locus YOL012C, strain htz1",0.858 (inactive)
same,normalized growth,"S. cerevisiae deletion strains, locus YOL147C, strain pex11, stronger effect = lower value",0.944 (inactive)
same,normalized growth,"S. cerevisiae deletion strains, locus YOR061W, strain CKA2, stronger effect = lower value",0.941 (inactive)
same,normalized growth,"S. cerevisiae deletion strains, locus YOR069W, strain VPS5, stronger effect = lower value",0.95 (inactive)
same,normalized growth,"S. cerevisiae deletion strains, locus YOR136W, strain idh2, stronger effect = lower value",0.965 (inactive)
same,normalized growth,"S. cerevisiae deletion strains, locus YOR144C, strain elg1, stronger effect = lower value",0.949 (inactive)
same,normalized growth,"S. cerevisiae deletion strains, locus YOR184W, strain ser1, stronger effect = lower value",0.792 (active)
same,normalized growth,"S. cerevisiae deletion strains, locus YOR231W, strain MKK1, stronger effect = lower value",0.925 (inactive)
same,normalized growth,"S. cerevisiae deletion strains, locus YOR316C, strain cot1, stronger effect = lower value",0.943 (inactive)
same,normalized growth,"S. cerevisiae deletion strains, locus YPL055C, strain LGE1, stronger effect = lower value",0.83 (inactive)
same,normalized growth,"S. cerevisiae deletion strains, locus YPL241C, strain CIN2, stronger effect = lower value",0.946 (inactive)
same,normalized growth,"S. cerevisiae deletion strains, locus YPL256C, strain CLN2, stronger effect = lower value",0.911 (inactive)
same,normalized growth,"S. cerevisiae deletion strains, locus YPR119W, strain clb2, stronger effect = lower value",0.945 (inactive)
same,normalized growth,"S. cerevisiae deletion strains, locus YPR141C, strain kar3, stronger effect = lower value",0.967 (inactive)
same,normalized growth,"S. cerevisiae deletion strains, locus YPR163C, strain tif3, stronger effect = lower value",0.785 (active)
same,normalized growth,"S. cerevisiae deletion strains, locus YPR167C, strain met16, stronger effect = lower value",0.951 (inactive)
same,normalized growth,"S. cerevisiae deletion strains, strain wtn01, stronger effect = lower value",0.868 (active)
same,normalized growth,"S. cerevisiae strains, strain wild type, stronger effect = lower value",0.905 (inactive)
